Compound activity (PubChem)
TTR transcr act: TTR transcription activators in neuroblastoma reporter cells, primary screen, cell-based, luminescence, SH-SY5Y, TTR promoter Gaussia luciferase. 100% = recombinant luciferase protein wells. 92,000 compounds, 1.3% hits. AID 1117267, 2014. activation, % at 16.7 µM;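 active means activation above the mean of all tested compounds plus 3 SD, cut at about 9.5% in these data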;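 further: cells exposed to compounds for one day before reading; 0% = median of all test compound wells on the plate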
HuH7 TTR inh: TTR promoter reporter inhibitors in hepatoma cells, counter-screen for TTR transcription activator project, cell-based, luminescence, HuH7 hepatoma. shares compounds with TTR transcr act. HuH7 TTR promoter-Gaussia luciferase reporter. inhibition, % at 16.7 µM. 1,100 compounds, 4% hits;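 active means average inhibition above the solvent-only control wells' mean plus 3 SD, cut at about 15% in these data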;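 further: 0% = cells with DMSO only and 100% = cells with inhibitor control FD; inhibitors lower well luminescence so higher value means more inhibition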
TTR up confirm: TTR transcription activators, retest, confirmation, cell-based, luminescence, SH-SY5Y, triplicate; shares compounds with TTR transcr act; AID 1117280, 2014; 1,100 tested, under 10 active; activation, % at 16.7 µM; SHSY5Y TTR promoter Gaussia luciferase; 100% = purified Lucia enzyme wells, no cells;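 active means mean activation above a set limit taken from the earlier primary screen, cut at about 11% in these data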;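 further: 0% = DMSO-treated cells and 100% = recombinant Lucia luciferase without cells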
* marks the source's active call; other numbers are inactive results. The entries come from a sample that favours hits as a whole.

Screening COc1ccc(Nc2nc3[nH]c(=O)cc(O)c3s2)cc1 returned TTR transcr act 1.6.
`COC(=O)c1ccc(NC(=O)CN2CCC(NC(=O)c3ccccc3F)CC2)cc1` gave TTR transcr act 1.5.
For COc1cccc(CNC(=O)N2CCN(S(=O)(=O)c3ccc(Cl)cc3)CC2)c1 the results were TTR transcr act 2.1.
Screening O=C(C1CCCCC1)N1C[C@H](n2cc(-c3ccc(F)cc3)nn2)[C@@H](O)C[C@@H]1c1ccc(Cl)cc1 returned TTR transcr act 1.2.
For Cc1ccc(NC(=O)N(Cc2cccs2)Cc2cc3cc4c(cc3[nH]c2=O)OCO4)cc1 the results were TTR transcr act -2.0.
COc1cc(/C=C/C(=O)c2ccccc2)cc(OC)c1OC was read as TTR transcr act -3.6.
`Cc1ccc(/C(N)=N/OC(=O)c2ccc(Cl)cc2Cl)cc1` gave TTR transcr act 19.8*, HuH7 TTR inh 6.4 and TTR up confirm -0.5.
For COc1ccc(C(C)NC(=O)C2CCN(CCCc3ccccc3)CC2)cc1OC (stereo not given) the results were TTR transcr act -0.6.
Screening COc1ccc(C(=O)NCC(=O)OCC(=O)NCCC2=CCCCC2)cc1 returned TTR transcr act 0.4.
Screening COc1ccccc1NC(=O)CN(C)S(=O)(=O)c1cc(C)ccc1OC returned TTR transcr act -1.5.
`S=C1NCC(c2ccccc2)S1` (stereo not given) gave TTR transcr act 0.5.
For COc1ccc(C(=O)COC(=O)CNC(=O)c2cc(OC)cc(OC)c2)cc1 the results were TTR transcr act 0.8.
Screening COc1ccc(C)cc1NC(=O)C(=O)NCc1ccncc1 returned TTR transcr act 2.0.
For CCC[C@H]1[C@@H](OC(=O)NCc2ccco2)CC[C@@]23CCCN2C(=O)CCC[C@@H]13 the results were TTR transcr act 0.6.
`O=C(CC1CC1)Nc1ccc2c(c1)[C@@H]1C[C@H](CC(=O)NC3CCCC3)O[C@@H](CO)[C@@H]1O2` gave TTR transcr act 1.9.
`CCOc1ccc(CCNC(=O)c2cc3sccc3n2Cc2cccc(C)c2)cc1OCC` gave TTR transcr act 3.4.
For CCOC(=O)C(=O)Nc1ccccc1C#N the results were TTR transcr act 24.8*, HuH7 TTR inh -3.4 and TTR up confirm 2.1.
`COc1cc2c(cc1OC)C(c1cccc(F)c1)CC(=O)N2` (stereo not given) gave TTR transcr act 18.1*, HuH7 TTR inh 1.5 and TTR up confirm -0.3.
For CC(=O)c1csc(-c2ccccc2)n1 the results were TTR transcr act -1.1.
NC(=O)c1cccnc1Nc1ccccc1Cl was read as TTR transcr act -0.3.
`Cc1ccc(NC(=O)CCn2nc([N+](=O)[O-])cc2C)nc1` gave TTR transcr act 3.0.
`O=C(CCc1ccccc1)N1CCCC1` gave TTR transcr act 11.4*, HuH7 TTR inh -4.6 and TTR up confirm -0.3.
For COC(=O)c1cnc(NNS(=O)(=O)c2ccc(Cl)cc2)nc1C(F)(F)F the results were TTR transcr act 10.6*, HuH7 TTR inh -14.1 and TTR up confirm -0.6.
O=C(CNC(=O)c1ccccc1F)NCCc1ccc(Cl)cc1Cl was read as TTR transcr act 2.8.
O=C(Cc1ccc(-c2ccccc2)cc1)NCc1ccccc1 was read as TTR transcr act -2.2.
`CN1C2=N[C@H](c3ccccc3Br)CC(=O)N2/C(=C\c2ccccc2)[C@@H]1c1ccccc1` gave TTR transcr act -0.3.
Cc1c(Cl)cccc1NC(=S)NC(=O)c1cncc(Br)c1 was read as TTR transcr act 0.5.
Screening COc1ccc(CNC(=O)/C=C/c2ccco2)cc1OC returned TTR transcr act 12.6*, HuH7 TTR inh -6.8 and TTR up confirm 0.4.
`COc1cccc(OCc2cc(C(=O)N3CCN(C4CCCC4)CC3)no2)c1` gave TTR transcr act 0.8.
For CCC[C@H]1[C@@H](NCc2ccccc2)CC[C@@]23CCCN2C(=O)CCC[C@@H]13 the results were TTR transcr act 0.4.
Screening O=C(CN1C(=O)S/C(=C\c2ccccn2)C1=O)Nc1ccc(F)cc1 returned TTR transcr act -0.7.
